From PubChem BioAssay
Values joined by “and” are separate entries in the source; they are usually repeats but may differ in a detail not shown here. Equal entries are not always repeated. Active and inactive are the calls of the source. The rule behind the calls is not given here.

Assay: liver-stage malaria parasite load reduction – cell-based, known kinase inhibitor set, luminescence, hepatoma host viability (AID 624392);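 note: infected cells incubated roughly two days before readout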
Conditions: Plasmodium liver stage in hepatoma cells, luciferase luminescence, concentration not given here; liver cell % of control: measured here: host liver cell viability; parasite % of control: stronger effect = lower value
With `CCN1CCN(Cc2ccc(NC(=O)c3cc(NC(=O)c4cnnc5ccccc45)cc(OC)c3)cc2C(F)(F)F)CC1` the liver cell % of control was 94.5% and the parasite % of control was 85.8% (inactive).
In the case of `COc1cc(NC(=O)c2ccc(N)nc2)cc(C(=O)Nc2cccc(C(F)(F)F)c2)c1`, the liver cell % of control is reported as 97.9% and the parasite % of control is reported as 85% (inactive).
For `CC(C)C(CO)Nc1nc(Nc2ccc(C(=O)O)c(Cl)c2)c2ncn(C(C)C)c2n1` (stereo unspecified), the parasite % of control was 13.7% (inactive) and 48.9% (inactive) and 114% (inactive) and the liver cell % of control was 52.3% and 72.3%.
In the case of `CC(C)n1cnc2c(Nc3ccc(F)c(Cl)c3)nc(NCCO)nc21`, the liver cell % of control is reported as 96.9% and the parasite % of control is reported as 107% (inactive).
For `COc1cc(C(=O)NC2CCN(C)CC2)ccc1Nc1ncc2c(n1)N(C1CCC(O)CC1)CCC(=O)N2C` (stereo unspecified), the parasite % of control was 180% (inactive) and the liver cell % of control was 103%.
With `CCN1CCN(Cc2ccc(NC(=O)c3cc(NC(=O)c4cncc(-c5ccc(C#N)cc5)c4)cc(OC)c3)cc2C(F)(F)F)CC1` the liver cell % of control was 77.4% and the parasite % of control was 95.5% (inactive).
In the case of `O=C(Nc1cccc(-c2csc(Nc3cccc(C(F)(F)F)c3)n2)c1)c1cc([N+](=O)[O-])cc(C(F)(F)F)c1`, the parasite % of control is reported as 79.7% (inactive) and the liver cell % of control is reported as 98.5%.
In the case of `CCN1CCN(Cc2ccc(NC(=O)c3ccc(C)c(C=Cc4cnc(Nc5cc(N6CCNCC6)nc(C)n5)cn4)c3)cc2C(F)(F)F)CC1`, the liver cell % of control is reported as 96.8% and the parasite % of control is reported as 369% (inactive).
For `NS(=O)(=O)c1ccc(-c2ccc(C=C3SC(=O)NC3=O)o2)cc1`, the liver cell % of control was 89% and the parasite % of control was 18.1% (active).
With `O=C(Nc1ccc(-c2csc(Nc3ccccc3)n2)cc1)c1ccccc1` the liver cell % of control was 102% and the parasite % of control was 204% (inactive).
With `O=C(Nc1ccc(-c2csc(Nc3cccc(C(F)(F)F)c3)n2)cc1)c1cc([N+](=O)[O-])cc(C(F)(F)F)c1` the liver cell % of control was 101% and the parasite % of control was 70% (inactive).
For `C=CC(=O)Nc1cccc(N(C)c2ccnc(Nc3ccc(N4CCN(C)CC4)cc3)n2)c1`, the parasite % of control was 6.04% (inactive) and the liver cell % of control was 95.1%.
With `O=c1[nH]c2ccccc2c2ncnc(Nc3ccc(OC(F)(F)F)cc3)c12` the parasite % of control was 119% (inactive) and the liver cell % of control was 101%.
In the case of `C=CC(=O)Nc1cccc(Oc2cc(Cl)nc3[nH]ccc23)c1`, the liver cell % of control is reported as 101% and the parasite % of control is reported as 63.5% (inactive).
With `NC(=O)c1cccc(-c2cnc(N)c(C(=O)c3cccnc3)n2)c1` the liver cell % of control was 101% and the parasite % of control was 179% (inactive).
For `NC1CCC(Nc2nc(Nc3ccc(S(=O)(=O)N4CCCCC4)cc3)c3ncn(-c4ccccc4)c3n2)CC1` (stereo unspecified), the liver cell % of control was 103% and the parasite % of control was 336% (inactive).
With `C=CC(=O)Nc1cccc(Oc2ccnc(Nc3ccc(N4CCN(C)CC4)cc3)n2)c1` the liver cell % of control was 106% and the parasite % of control was 162% (inactive).
With `C=CC(=O)Nc1ccc(Nc2ccnc(Nc3ccc(N4CCN(C)CC4)cc3)n2)cc1` the parasite % of control was 124% (inactive) and the liver cell % of control was 105%.
With `CCN1CCN(Cc2ccc(NC(=O)c3cc(NC(=O)c4cc5cccc(OC)c5o4)cc(OC)c3)cc2C(F)(F)F)CC1` the liver cell % of control was 93.7% and the parasite % of control was 89.9% (inactive).
For `C=CC(=O)Nc1cccc(N2C(=O)N(c3c(Cl)c(OC)cc(OC)c3Cl)Cc3cnc(NCCCCN(CC)CC)nc32)c1`, the liver cell % of control was 104% and the parasite % of control was 107% (inactive).
In the case of `CC(C)n1cnc2c(NCc3ccccc3)nc(NCc3ccccc3)nc21`, the parasite % of control is reported as 83.2% (inactive) and the liver cell % of control is reported as 91.8%.
In the case of `CCN1CCN(Cc2ccc(NC(=O)c3ccc(C)c(NC(=O)c4csc(-c5ccncc5)n4)c3)cc2C(F)(F)F)CC1`, the parasite % of control is reported as 126% (inactive) and the liver cell % of control is reported as 99.6%.
With `CCN1CCN(Cc2ccc(NC(=O)c3cc(NC(=O)c4nccnc4N)cc(OC)c3)cc2C(F)(F)F)CC1` the parasite % of control was 64.5% (inactive) and the liver cell % of control was 98.4%.
